High-throughput results: PubChem, National Center for Advancing Translational Sciences (NCATS)
The entries come from a sample that favours hits as a whole.
LASV entry inh: qHTS for Inhibitors of binding or entry into cells for Lassa Virus; Lassa virus pseudotype entry inhibition, cell reporter; Potency, µM (highest dose often 37.9 µM), for the others: top-dose activity change, negative = inhibition, hits mostly inhibitors; 300,000 tested, 1.2% active; AID 540256, 2011; calls by dose curve; tested in HEK293 cells; note: potency is the fitted concentration of half-maximal effect; % is set by controls: 0 for no effect and ±100 for the full control effect; nearly all actives have a fitted effect of over 50% in size
Shiga inhibitor: A qHTS for Small Molecule Inhibitors of Shiga Toxin; 290,000 tested, 9.2% active; Vero cells, Shiga toxin protein synthesis inhibition reporter; inhibition, % at 38.7 µM; in the data active = inhibition mostly above about 28%, no sharp cut-off; inactive = mostly below about 43%; note: 0% is about no effect
MARV entry inh: qHTS for inhibitors of binding or entry into cells for Marburg Virus. 300,000 tested, 1.8% active. AID 540276, 2011. Marburg virus pseudotyped entry inhibition, cell reporter. Potency, µM (series often up to 37.8 µM), for the others: top-dose activity change, negative = inhibition, hits mostly inhibitors; calls by dose curve; tested in HEK293 cells; note: potency is the fitted concentration of half-maximal effect; % is set by controls: 0 for no effect and ±100 for the full control effect
Cycloheximide cs: Cycloheximide Counterscreen for Small Molecule Inhibitors of Shiga Toxin. cell reporter, cycloheximide protein synthesis inhibition counterscreen. max response, %. 300,000 tested, 12% active; in the data active = max response mostly above about 13%, no sharp cut-off; inactive = mostly below about 14%; note: read at 38.3 µM for the half of the compounds with a filed dose; 0% is about no effect
AMA1 RON2 block: qHTS for Inhibitors of AMA1-RON; Towards Development of Antimalarial Drug Lead: Primary Screen | Plasmodium falciparum AMA1 (3D7) - RON2 peptide interaction | AlphaScreen AMA1-biotinylated RON2 peptide binding | Potency, µM (highest dose often 58.2 µM), for the others: at the top dose activity change, negative = inhibition, most hits filed as inhibitors | 360,000 tested, 0.2% active | AID 720542, 2013; active = well fitted inhibition curve with a large enough effect; inconclusive = small, poorly fitted or top-dose-only effect; inactive = no such curve, though single readings can be large or run the other way;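 note: potency is the fitted concentration of half-maximal effect; 0% = vehicle wells and -100% = peptide control; nearly all actives have a fitted effect of over 45% in size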
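AMA1 (3D7) with his tag at 25 nM final met compounds first, then biotinylated RON2 peptide at 25 nM; detection used donor plus acceptor beads, 10 µg/mL apiece, read by AlphaScreen after 30 min at room temperature.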
Starred values were filed as active, the others as inactive; ? = inconclusive; . = no result given; + = active, no number; [ ] = dose if it differs, or a comment.

SMILES | LASV entry inh | Shiga inhibitor | MARV entry inh | Cycloheximide cs | AMA1 RON2 block
CCOc1ccc(C2CC(=O)Nc3nc(SCc4ccccc4C)[nH]c(=O)c32)cc1OC (stereo not given) | 15%[46.1 µM] | . | 16%[46.1 µM] | . | .
CCCc1noc2c1/C(=N\O)CC(CC(C)SCC)C2 (stereo not given) | 1% | 19* | 8% | 33* | -5%
CN1CCCC1CCNC1C2CC3CC(C2)CC1C3 (stereo not given) | -50%[14.3 µM] | -12 | 13µM* | 2 | -6%
O=C(Nc1ccccc1N1CCCC1)c1cccc(-c2cc3ccccc3oc2=O)c1 | -2% | 29 | -13% | 18* | -21%
O=[N+]([O-])c1ccc(O)c(Nc2ncnc3ccccc23)c1 | 10% | 35 | 4% | 17* | -3%
O=C1C(=NO)CCc2ccccc21 | ? | . | ? | . | -2%
CCn1nnc(NC(=O)c2ccco2)n1 | . | 5 | 11%[46.1 µM] | 6 | 8%
CCOC(=O)C1CCN(S(=O)(=O)c2ccc(OC)c(C(=O)N3CCCCC3)c2)CC1 | . | -10 | -27%[46.1 µM] | 1 | -6%
S=C(NC1CCCCC1)c1ccc2c(c1)OCO2 | 4% | 66* | ? | 22* | -3%
CCCCn1c(N)c(N(CC(C)C)C(=O)C2CCN(S(=O)(=O)c3ccc(Cl)cc3)CC2)c(=O)[nH]c1=O | -1% | . | 0% | . | 8%
O=C(c1cccs1)N1C[C@H](O)[C@@H](n2cc(-c3ccc(F)cc3)nn2)C[C@@H]1c1ccccc1 | . | . | . | . | -1%
O=C(CCC1CCCN(C(=O)c2ccco2)C1)NCc1ccccc1F (stereo not given) | ? | 19 | 0%[46.1 µM] | 12 | 0%
COc1ccc2cc1Oc1ccc(cc1)C[C@H]1c3c(cc(OC)c4c3Oc3c(ccc5c3[C@H](C2)N(C)CC5)O4)CCN1C | . | . | . | . | -25%
c1ccc(-n2cnc3cc(NCc4ccccn4)ccc32)cc1 | ? | 82* | -20% | 59* | ?
COc1ccccc1OCCNC(=O)c1ccco1 | 7%[46.1 µM] | 22 | 29%[46.1 µM] | 9 | 16%
Cc1ccc(C(=O)NCC(=O)Nc2ccc3c(c2)CCC3)cc1 | 28%[46.1 µM] | . | ? | . | 5%
CC(=O)c1ccc2c(c1)Cc1cc(C(C)=O)ccc1-2 | ? | 134* | -5% | 31* | -1%
C=CCn1c(C)csc1=Nc1ccc(C(C)=O)cc1 | -18% | 111* | -12%[46.1 µM] | 34* | 0%
COc1ccc(-n2c(SCCNCCO)nc3sc4c(c3c2=O)CCCC4)cc1 | ? | -6 | ? | -3 | 69%
COc1ccc(NC(=O)c2c(C)oc3ccc(O)c(CN4CCC(C)CC4)c23)cc1 | ? | . | 11µM* | . | .
CCCc1cc(F)c(S(=O)(=O)N2CCN(S(=O)(=O)c3ccc4c(c3)OCCO4)CC2)cc1F | . | -8 | . | -5 | .
O=C(C(=O)N1CCCC1CO)N1CCCC1CO (stereo not given) | 3% | -9 | ? | -4 | -12%
COc1cccc2c(=O)n(CC(=O)NC3CCCCC3)ccc12 | . | 5 | . | 9.8* | -2%
COc1ccc(N/C=C\C(=O)c2ccc(Br)cc2)cc1OC | -3% | 27 | ? | 28* | -7%[2.32 µM]
O=C(CSc1ccccc1)N/N=C/c1ccccc1O | ? | 46 | ? | 25* | 61%
SMILES | LASV entry inh | Shiga inhibitor | MARV entry inh | Cycloheximide cs | AMA1 RON2 block
CCN1CCN(c2ccc(N3CCN(C(=O)c4ccc(Br)o4)CC3)nn2)CC1 | 6% | . | ? | . | -1%
Cc1ccccc1S(=O)(=O)Nc1nc2ccccc2nc1Cl | 19%[46.1 µM] | 26 | 25%[46.1 µM] | 2 | 4%
CCOc1cc2sc(N3CCC(C(=O)NCCCN4CCCC4=O)CC3)nc2cc1Br | . | 16 | . | 10 | -6%
CC(=O)c1c(C)[nH]c(C(=O)OCc2ccccc2)c1C | ? | 120* | ? | 38* | -13%
O=C(CSc1n[nH]c(-c2cccs2)n1)N1CCOCC1 | 9%[46.1 µM] | . | ? | . | 5%
O=C(NN=Cc1cc(Br)c(O)c(Br)c1)c1ccccc1NS(=O)(=O)c1cccs1 | 1% | . | 3% | . | 63%
COc1cc(/C=C(\C#N)C(=O)Nc2ccccn2)ccc1O | . | 52* | ? | 19* | -17%
COC(=O)c1ccc(NC(=S)NC2CCCCC2C)cc1 (stereo not given) | ? | 16 | 2% | 25* | 10%
O=C(c1ccc(-c2ccccc2Cl)o1)N1CCC1 | 8% | . | 11%[46.1 µM] | . | 0%
COc1ccc(-n2nc3cc(N)c(Br)cc3n2)cc1 | ? | . | -22% | 30* | -5%
O=C1N/C(=C\c2ccccc2)c2ccccc21 | 10% | 57* | ? | 27* | -3%
CCOC(=O)c1csc(NC(=O)C2CCCCC2)n1 | 7% | 59* | 16% | 26* | 1%
COC(=O)C1C(O)=C(C=Nc2ccc3ccccc3c2)C(=O)CC1(C)C (stereo not given) | . | 17 | . | 15* | 12%
C/C(=N\N(Cc1ccccc1)c1ccccc1)c1ccncc1 | 13%[46.1 µM] | -5 | -25%[46.1 µM] | 10 | -5%
CC(C)CN(C)C(=O)CCc1nnc(Cc2cccc(C(F)(F)F)c2)o1 | 19%[46.1 µM] | 109* | 1%[46.1 µM] | 47* | -14%
Nc1nonc1C(=O)N/N=C/c1ccc([N+](=O)[O-])o1 | ? | 76* | ? | 44* | -3%
COC(=O)CC1=C(C(=O)OC)[C@H](c2ccc3c(c2Cl)OCO3)C(C#N)=C(N)O1 | . | . | 7% | . | .
CCC1CCCCN1C(=O)Cn1c(=O)n(CC2CCC(C(=O)NC)CC2)c(=O)c2sccc21 (stereo not given) | -5%[46.1 µM] | . | . | . | .
Cc1ccc(NC(=O)Nc2cccs2)nc1 | 29% | 94* | ? | 38* | -9%
COc1ccc(/C=C(\C#N)c2nc3ccc(C)cc3[nH]2)cc1Oc1ccc(C(F)(F)F)cc1[N+](=O)[O-] | 19% | -12 | -28% | 12 | 20%
Cc1ccc2c(COC(=O)c3ccccc3Cl)cc(=O)oc2c1 | -4%[46.1 µM] | 59* | ? | 42* | 11%
CC(C)(C)c1cc([N+](=O)[O-])cc(C(C)(C)C)c1O | 16µM* | 25 | 6.5µM* | 2 | -9%
Cn1c(Cc2ccccc2)nnc1SCC(=O)Nc1ccc(N2CCOCC2)cc1 | 2% | 0 | -1%[46.1 µM] | 10 | 1%
COc1ccc(-c2csc(N(CCCN(C)C)C(=O)c3ccccc3Cl)n2)cc1 | ? | . | 5.6µM* | . | -5%
Cc1cc(C)c2nc(N(CCCN(C)C)C(=O)C3=COCCO3)sc2c1 | ? | . | 20µM* | . | -4%
S=c1[nH]ncn1/N=C/c1ccc(N2CCOCC2)cc1 | -26% | 32* | -11% | 26* | 25%
O=S(=O)(Nc1cccc2cccnc12)c1ccc(Br)cc1 | . | -11 | . | -3 | .
